HEK293 tox: Cytotoxic Profiling in HEK 293 Cell Line of Diverse Libraries Using Quantitative High-Throughput Screening; HEK 293 viability, ATP luminescence (CellTiter-Glo), 48-72 h; Potency, µM (top dose mostly 115 µM), for the others: at the top dose activity change, negative = cytotoxicity, actives largely listed as inhibitors; 94,000 compounds, 6.6% hits; AID 1345083, 2018; note: % is set by controls: 0 for no effect and ±100 for the full control effect; nearly all actives have a fitted effect of over 60% in size
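HEK 293 cells seeded at 250 cells/well were exposed to compound for 48 or 72 hr at 37 degree Celsius. Viability taken as ATP content by CellTiter-Glo luminescence.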
NPR1 antag: Natriuretic polypeptide receptor (hNpr1) antagonism - Primary qHTS; Atrial natriuretic peptide receptor 1 (Homo sapiens), P16066; HEK293 hNpr1 GloSensor cGMP, ANP-stimulated luminescence; Potency, µM (highest dose often 46.3 µM), inactives show at the top dose activity change, negative = inhibition, most hits filed as inhibitors; 76,000 compounds, 1.6% hits; AID 1347048, 2019; calls by dose curve; note: % is set by controls: 0 for no effect and ±100 for the full control effect; nearly all actives have a fitted effect of over 60% in size
Target sequence (P16066 whole entry, looked up): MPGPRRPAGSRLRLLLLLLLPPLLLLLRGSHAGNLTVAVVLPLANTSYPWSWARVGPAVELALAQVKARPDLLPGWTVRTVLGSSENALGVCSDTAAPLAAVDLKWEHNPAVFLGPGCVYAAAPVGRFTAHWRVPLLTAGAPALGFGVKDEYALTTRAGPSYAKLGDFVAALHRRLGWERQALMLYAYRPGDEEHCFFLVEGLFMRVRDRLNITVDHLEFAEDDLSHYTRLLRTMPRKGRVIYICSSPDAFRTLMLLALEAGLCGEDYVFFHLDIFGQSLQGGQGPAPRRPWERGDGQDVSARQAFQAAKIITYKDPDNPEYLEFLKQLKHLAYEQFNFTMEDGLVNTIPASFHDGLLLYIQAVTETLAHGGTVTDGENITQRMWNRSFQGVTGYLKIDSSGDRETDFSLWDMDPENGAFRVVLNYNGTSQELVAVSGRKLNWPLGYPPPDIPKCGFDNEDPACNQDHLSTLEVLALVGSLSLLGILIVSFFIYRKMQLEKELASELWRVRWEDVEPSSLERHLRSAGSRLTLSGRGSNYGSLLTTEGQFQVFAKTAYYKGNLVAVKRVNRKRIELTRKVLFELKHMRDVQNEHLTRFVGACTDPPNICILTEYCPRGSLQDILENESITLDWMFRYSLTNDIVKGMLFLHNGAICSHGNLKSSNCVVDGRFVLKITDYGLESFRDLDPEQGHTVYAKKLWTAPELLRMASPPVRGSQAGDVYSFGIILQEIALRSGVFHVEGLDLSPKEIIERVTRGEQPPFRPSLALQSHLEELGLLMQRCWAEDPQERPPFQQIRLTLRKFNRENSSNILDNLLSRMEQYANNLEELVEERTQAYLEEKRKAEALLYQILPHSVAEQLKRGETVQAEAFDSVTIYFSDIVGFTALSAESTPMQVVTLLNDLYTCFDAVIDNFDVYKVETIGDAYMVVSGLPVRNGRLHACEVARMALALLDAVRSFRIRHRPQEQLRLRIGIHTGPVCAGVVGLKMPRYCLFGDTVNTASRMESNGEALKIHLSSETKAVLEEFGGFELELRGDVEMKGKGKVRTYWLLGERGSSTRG
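HEK293 cells stably expressing human Npr1 and cGMP GloSensor pGS-40F, loaded 2 h with 2% GloSensor reagent, given compound 30 min at room temperature. Luminescence read before and 20 min after 0.1 nM hNppA.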
SNCA expr inhib: Primary qHTS assay for inhibitors of alpha-synuclein gene (SNCA) expression; HEK-293 SNCA-luciferase knock-in, luminescence, 24 h; Potency, µM (series often up to 57.2 µM), for inactives: at the highest dose activity change, negative = inhibition, most hits filed as inhibitors; 140,000 compounds, 0.17% hits;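 note: plate controls were DMSO cells for no effect and cell-free wells for full effect; nearly all actives have a fitted effect of over 45% in size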
NIH3T3 tox: Cytotoxic Profiling in NIH 3T3 Cell Line of Diverse Libraries Using Quantitative High-Throughput Screening | NIH 3T3 viability, CellTiter-Glo ATP luminescence, 48-72 h | 94,000 compounds, 4.3% hits | AID 1345082, 2018 | Potency, µM (top dose mostly 96.7 µM), inactives show at the highest dose activity change, negative = cytotoxicity, actives largely listed as inhibitors; note: % is set by controls: 0 for no effect and ±100 for the full control effect; nearly all actives have a fitted effect of over 55% in size
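Cytotoxicity was measured by CellTiter-Glo ATP luminescence after 48 or 72 h compound exposure at 37 °C. Mouse NIH 3T3 fibroblasts were seeded at 400 cells/well and dosed by 23 nL pin transfer.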
FLuc inh-1: Firefly luciferase inhibition profiling of diverse chemical library using quantitative high-throughput screening. Luciferin 4-monooxygenase (Photinus pyralis), P08659. Potency, µM (top dose mostly 115 µM), hits mostly inhibitors. 76,000 compounds, 2.5% hits. purified P. pyralis luciferase, luminescence, biochemical; note: % is set by controls: 0 for no effect and ±100 for the full control effect; nearly all actives have a fitted effect of over 65% in size
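Luminescence read by CCD imaging after purified firefly luciferase (10nM final) was added to substrate buffer holding 10uM D-luciferin and 10uM ATP, pH 7.5, pre-dosed with compound.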
HEK293 viab: GF-AFC viability counterscreen for inhibitors of alpha-synuclein gene (SNCA) expression | HEK-293-SNCA-luc viability, GF-AFC fluorescence, 24 h | Potency, µM (series often up to 57.1 µM), inactives show top-dose activity change, negative = cytotoxicity, actives largely listed as cytotoxic | 150,000 compounds, 0.12% hits | AID 1671193, 2021;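 note: 0% = DMSO-treated cells and -100% = medium-only wells without cells; nearly all actives have a fitted effect of over 30% in size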
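Cytotoxicity counterscreen: after 24 h compound treatment of genome-edited SNCA-luciferase HEK-293 cells, live-cell protease substrate GF-AFC read by fluorescence after 30 min; activity scaled between DMSO (0%) and medium-only (-100%), curves Hill-fitted.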
FLuc SDR -ATP: Firefly luciferase (FLuc-C-HiBiT) SDR gain of signal screen - without ATP | shares compounds with FLuc inh-1 | Purified FLuc-C-HiBiT, Nano-Glo HiBiT luminescence, no ATP | Potency, µM (titrated, usually from 32.7 µM), for the others: at the highest dose activation (signal gain), usual class: activators | 1,300 compounds, 7.8% hits | AID 1963318, 2024; note: nearly all actives have a fitted effect of over 55% in size
FLuc SDR ATP: Firefly luciferase (FLuc-C-HiBiT) SDR gain of signal screen - plus ATP | shares compounds with FLuc inh-1 | purified FLuc-C-HiBiT + ATP, HiBiT complementation luminescence | Potency, µM (series often up to 32.7 µM), for inactives: at the top dose activation (gain of signal), most hits filed as activators | 1,300 compounds, 8.7% hits | AID 1963319, 2024;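 note: signal reports ligand binding via conformational change of the enzyme rather than luciferase catalysis; % of control where 0% means no effect; nearly all actives have a fitted effect of over 55% in size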
FLuc inh-2: Firefly luciferase (FLuc-C-HiBiT) enzymatic inhibition screen - Functional assay | shares compounds with FLuc inh-1 | purified FLuc-C-HiBiT enzyme, luciferin luminescence | Potency, µM (titrated, usually from 32.7 µM), without a hit: at the top dose activity change, negative = inhibition, actives largely listed as inhibitors | 1,300 compounds, 42% hits | AID 1963320, 2024; note: % is set by controls: 0 for no effect and ±100 for the full control effect; nearly all actives have a fitted effect of over 70% in size
* marks the source's active call; other numbers are inactive results; i = inactive; ? = inconclusive; . = not tested or not shown; [ ] = dose if it differs, or a comment. Sampled rows, rich in hits. Any-hit rate of the full collection: about 7.2%. Unless noted, calls come from the whole dose curve; as a rule, active = well fitted curve in the direction sought with a large enough effect; inconclusive = small, poorly fitted or top-dose-only effect, or another doubt; inactive = no such curve, though single readings can be large; an effect the other way counts as inactive or inconclusive. Potency is the fitted concentration of half-maximal effect.

SMILES | HEK293 tox | NPR1 antag | SNCA expr inhib | NIH3T3 tox | FLuc inh-1 | HEK293 viab | FLuc SDR -ATP | FLuc SDR ATP | FLuc inh-2
COc1ccc(-c2noc([C@@H]3C[C@@H](O)CN3Cc3cccs3)n2)cc1 | -22%[172 µM] | -14%[70.6 µM] | 160%[87.6 µM] | -36%[174 µM] | 14µM* | 0%[87.6 µM] | 10%[49.3 µM] | 9%[49.3 µM] | ?
CN(C)C1CCN(c2ncnc3c2cnn3-c2ccccc2)CC1 | . | . | . | . | . | . | 13% | 11% | -6%
COc1ccccc1OCc1nc2ccccc2n1Cc1ccccc1 | . | . | 60% | . | . | -2% | 15% | 9% | ?
COc1cccc(Nc2ccc(CN3CCC(C)(NC(C)=O)C3)cc2)c1 (configuration not stated) | ? | ? | 2%[87.6 µM] | 89µM* | 4µM* | 7%[87.6 µM] | 10%[49.3 µM] | 14%[49.3 µM] | ?
C=Cc1ccc(Cn2c(=O)c(-c3noc(CC)n3)c3n(c2=O)CCCC3)cc1 | ? | -25% | 15% | -27% | i | -1% | . | . | .
COc1cccc(-c2ncc3c(n2)OCCN(Cc2ccc(F)cc2F)C3=O)c1 | ? | ? | 70%[87.6 µM] | ? | 13µM* | -8%[87.6 µM] | 13%[49.3 µM] | 10%[49.3 µM] | ?
CC(CCc1ccccc1)NC(=O)C1CN(C2CCCC2)C(=O)N1 (configuration not stated) | -2%[172 µM] | . | -4%[87.6 µM] | -20%[138 µM] | . | -4%[12.5 µM] | . | . | .
FC(F)(F)c1cccc(C2=NOC3(CCCN(Cc4cccc5ccccc45)C3)C2)c1 (configuration not stated) | ? | 8% | -7% | ? | i | 4% | . | . | .
Clc1cccc(-n2ncc3c(N4CCC(Cc5ccccc5)CC4)ncnc32)c1 | . | . | -8% | . | . | 6% | 10% | 7% | -4%
c1cncc(Nc2cc3c(cn2)CN(Cc2cnc[nH]2)CCN3)c1 | . | . | . | . | . | . | 11% | 9% | -8%
CS(=O)(=O)Nc1ccc(-c2nc3ccccc3s2)cc1 | . | . | -83% | . | . | -6% | ? | ? | 2.2µM*
O=C1c2cnc(-c3ccccc3)nc2OCCN1Cc1ccccc1 | ? | -11%[70.6 µM] | 56%[87.6 µM] | ? | 11µM* | 7%[87.6 µM] | 15%[49.3 µM] | 10%[49.3 µM] | -20%[49.3 µM]
CCc1nn2c(-c3ccco3)ccnc2c1-c1ccc(F)cc1 | . | . | 40% | . | . | -7% | 15% | 10% | ?
O=C(NCc1ccc(Cl)cc1)c1ccc2ccnn2c1 | ? | -2%[70.6 µM] | -4%[87.6 µM] | ? | i | -5%[87.6 µM] | . | . | .
COC(=O)[C@@H]1[C@H]2C[C@H]3c4[nH]c5ccccc5c4CCN3C[C@@H]2CC[C@@H]1O | . | . | -1% | . | . | 1% | . | . | .
COc1ccc(-c2nc3ccccc3o2)cc1NC(=O)COc1ccc(C(C)(C)C)cc1 | . | . | 84% | . | . | 7% | . | . | .
COC(=O)CNC(=O)C1CN(c2ccc(OC)cc2)C(=O)N1 (configuration not stated) | 2%[172 µM] | 0%[70.6 µM] | -6%[87.6 µM] | -10%[138 µM] | i | 11%[87.6 µM] | . | . | .
Cn1cc(-c2cnc(Nc3ccc(N4CCOCC4)cc3)c3c2CCO3)cn1 | ? | -18%[70.6 µM] | 78%[87.6 µM] | ? | 4µM* | -3%[87.6 µM] | ? | ? | 14µM*
COCCNc1cc(-c2ccc3ccccc3n2)c2cc[nH]c2n1 | ? | -19% | 79% | ? | 10µM* | -16% | 13% | 17% | ?
CC(C)Oc1ccc(C(=O)Nc2nnc3n2CCS3)cc1 | . | . | ? | . | . | 10% | 28% | ? | ?
O=C1CC2(CCN(C(=O)C3CCCN(C(=O)Cc4ccc(F)cc4)C3)CC2)Oc2ccccc2N1 (configuration not stated) | ? | . | -1% | ? | . | -7% | . | . | .
O=c1oc2c(CN3CCCC3)c(O)ccc2cc1-c1ccccc1 | . | . | 91% | . | . | ? | 13% | 12% | -4%
O=C(Nc1cnc(-c2ccccc2)nc1)C1CCCCC1 | -9% | ? | -65% | i | 1µM* | -1% | ? | ? | 2µM*
CCNc1cc(N2CCC(CCC(=O)Nc3ccc4c(c3)OCCO4)CC2)ncn1 | ? | -28% | ? | ? | 7.9µM* | 0% | 18% | 19% | ?
Cc1ccc(Nc2ccnc(N3CCN(C(=O)c4cccc(Cl)c4)CC3)n2)cc1 | ? | . | 5% | ? | . | -8% | . | . | .
CC(C)Oc1cccc(-c2cccc(COc3cnc4c(ccn4CC(=O)O)c3)c2)c1 | ? | 4%[70.6 µM] | 3%[87.6 µM] | -23%[138 µM] | 11µM* | -4%[87.6 µM] | 7%[49.3 µM] | 5%[49.3 µM] | 18µM*
O=C(Nc1ccccc1-c1nc2ccccc2s1)c1ccc(F)cc1 | . | . | -12% | . | . | -9% | 8% | 7% | -7%
O=C1c2cnc(-c3ccccc3)nc2OCCN1CC1CC1 | . | . | . | . | . | . | ? | ? | 16µM*
O=C(Nc1cccc(C(F)(F)F)c1)c1nc2c(o1)CCN(Cc1ccccc1)CC2 | ? | 0%[70.6 µM] | -8%[87.6 µM] | ? | i | -3%[87.6 µM] | . | . | .
O=C(COc1ccc(F)cc1)NCc1nnc2ccc(-c3ccccc3)nn12 | -21% | 1% | 6% | -14% | i | -2% | . | . | .
